# Screening data as filed in PubChem.
# TGFb SMAD3 inh = inhibitors of TGF-b signaling. HepG2 CAGA-GFP TGF-b/SMAD3 reporter, GFP fluorescence, 18 h; TGF-beta stimulated, 500 pg/mL final. Potency, µM (top dose mostly 46.1 µM), for the others: at the highest dose activity, negative = inhibition, most hits filed as inhibitors. 410,000 tested, 1.2% active. AID 588855; further: potency means the concentration at half of the fitted maximal effect; on the % scale 0 is the no-effect control and ±100 the full control effect; nearly all actives have a fitted effect of over 65% in size
#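 GFP signal (ex488/em500-530) from TGF-beta-stimulated HEPG2 CAGA-GFP cells, 500 pg/mL final, 18 h at 37 degrees C in DMEM plus 1% FBS, normalized to unstimulated and DMSO-stimulated controls.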
# TDP1 inh = inhibitors of human tyrosyl-DNA phosphodiesterase TDP1 | Potency, µM (series often up to 130 µM), without a hit: at the top dose activity change, negative = inhibition, actives largely listed as inhibitors | 350,000 tested, 0.28% active | Q9NUW8 | AID 485290 | recombinant TDP1, AlphaScreen DNA substrate cleavage; further: potency means the concentration at half of the fitted maximal effect; on the % scale 0 is the no-effect control and ±100 the full control effect; nearly all actives have a fitted effect of over 40% in size
# Target sequence (Q9NUW8 whole entry, looked up): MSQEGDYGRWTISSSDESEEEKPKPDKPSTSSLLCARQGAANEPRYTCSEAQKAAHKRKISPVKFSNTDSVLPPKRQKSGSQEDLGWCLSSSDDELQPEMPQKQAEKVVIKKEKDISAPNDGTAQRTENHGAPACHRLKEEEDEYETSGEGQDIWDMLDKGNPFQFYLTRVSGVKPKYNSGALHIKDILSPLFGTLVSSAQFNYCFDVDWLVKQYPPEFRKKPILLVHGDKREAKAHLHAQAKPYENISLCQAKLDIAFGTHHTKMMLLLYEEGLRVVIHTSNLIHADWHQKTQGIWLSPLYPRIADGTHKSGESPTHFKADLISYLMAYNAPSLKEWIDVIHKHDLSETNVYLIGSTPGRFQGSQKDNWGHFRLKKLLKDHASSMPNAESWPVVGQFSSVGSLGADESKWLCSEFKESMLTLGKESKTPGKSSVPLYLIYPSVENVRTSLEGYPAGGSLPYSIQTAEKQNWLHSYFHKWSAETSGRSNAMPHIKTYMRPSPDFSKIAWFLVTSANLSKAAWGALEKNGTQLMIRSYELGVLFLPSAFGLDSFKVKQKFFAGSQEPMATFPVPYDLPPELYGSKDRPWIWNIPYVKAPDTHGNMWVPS
#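 Steps: enzyme plus compound, 15 min RT; add biotin/phosphotyrosine-FITC oligonucleotide (15 nM final), react 5 min; add donor/acceptor beads (10 ug/ml final), 10 min; read AlphaScreen. Tdp1 at 1 nM final.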
# IL1B secr inh = blocks inflammasome-driven IL-1 beta release; THP-1 LPS/ATP IL-1B secretion, AlphaLISA, 16 h; hits give low values; activity change, % at 57.5 µM; 360,000 tested, 4.7% active; in the data active means activity change below about -50%; inconclusive means mostly about -30% to -49%; further: on the % scale 0 is the no-effect control and ±100 the full control effect
#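 Secreted IL-1B measured by AlphaLISA bead assay after 16 h compound exposure of THP-1 cells; compounds (final up to 57.5 uM) added 1 h before LPS (250 ng/mL) and ATP (1.25 mM) stimulation; lower signal means less secretion.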
# HepG2 viability = kills HepG2 cells in TGF-b inhibitor counter-screen | HepG2 CAGA-GFP viability, ATP luminescence, 18 h | Potency, µM (series often up to 46.1 µM), for inactives: top-dose activity change, negative = cytotoxicity, most hits filed as cytotoxic | 410,000 tested, 0.76% active; further: potency means the concentration at half of the fitted maximal effect
#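 HepG2 CAGA-GFP cells (1000/well, DMEM with 1% FBS) received compound, then TGF-beta at 500 pg/mL final, and were incubated 18 hours at 37 degrees C. Viability was read by CellTiter-Glo luminescence. Media-only wells were set as complete cell-killing and DMSO as no toxicity.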
# DT40 TDP1 no CPT = qHTS for Inhibitors of human tyrosyl-DNA phosphodiesterase 1 (TDP1): qHTS in cells in absence of CPT | Potency, µM (top dose mostly 46.2 µM), inactives show at the highest dose activity change, negative = growth inhibition, most hits filed as inhibitors | 420,000 tested, 15% active | DT40 Tdp1-/- hTDP1 cells, no CPT, ATP luminescence, 48 h; further: potency means the concentration at half of the fitted maximal effect; on the % scale 0 is the no-effect control and ±100 the full control effect; nearly all actives have a fitted effect of over 55% in size
#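 Chicken DT40 Tdp1-/- cells stably complemented with human TDP1 were seeded at 400 cells/well with DMSO in place of 20 nM camptothecin. After compound pinning, cells grew at least 48 hr at 37 °C; viability read by CellTiter-Glo luminescence.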
# DT40 TDP1 CPT = DT40-hTDP1 cell growth loss with CPT; chicken DT40 Tdp1-/-;hTDP1 cells + 20 nM CPT, ATP luminescence, 48 h; Potency, µM (series often up to 46.2 µM), for inactives: at the top dose activity change, negative = growth inhibition, most hits filed as inhibitors; 420,000 tested, 12% active; further: potency means the concentration at half of the fitted maximal effect; on the % scale 0 is the no-effect control and ±100 the full control effect; nearly all actives have a fitted effect of over 55% in size
#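 Cell growth measured by CellTiter-Glo luminescence after a minimum 48 h, 37 C compound exposure with 20 nM CPT in Tdp1-knockout DT40 cells stably expressing hTDP1, seeded 400/well; qHTS titration format.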
# * hit, by the source's call; ? = inconclusive; / = no result shown; ! = not confirmed by another sample; [ ] = dose if it differs, or a comment. A selection: hits, their analogues and other compounds. The true share with any hit is near 19%. Unless noted, the call rests on the fitted dose curve; in most records, active means well fitted curve in the direction sought with a large enough effect; inconclusive means small, poorly fitted or top-dose-only effect, or another doubt; inactive means no such curve, though single readings can be large; an effect the other way counts as inactive or inconclusive.
SMILES,TGFb SMAD3 inh,TDP1 inh,IL1B secr inh,HepG2 viability,DT40 TDP1 no CPT,DT40 TDP1 CPT
Cc1cc(N/N=C/c2ccc(N(C)C)cc2)c2ccccc2n1,-17.2%,/,-15.0,-9.3%,?,0.7%
COC(=O)C1=CN(C)C=C(C(=O)OC)C1c1ccc(O)c(OC)c1,12.8%,-2.0%,0.2,6.7%,-8.6%,2.8%
O=C(O)CN=C1NC2(CCCC2)Cc2ccccc21,28.6%,0.0%,-5.6,4.4%,1.6%,4.2%
CCc1cc2cc(C)cc(C)c2nc1SCC(=O)N1CCN(C(=O)c2ccco2)CC1,?,4.2%,-54.2*,1.5%,?,?
COc1ccc(/C=C/C(=O)c2ccccc2O)cc1,-11.6%,11.1%[21 µM],0.0,-17.0%,?,?
CN(C)CCN(C(=O)C1CCCCC1)c1nc2cc3c(cc2s1)OCCO3,-22.3%,/,?,-22.7%,9.2µM*,-15.1%
COc1cccc2c1ncc1c(-c3ccc(C)cc3)nn(-c3cccc([N+](=O)[O-])c3)c12,7.1%,6.2%,/,-5.3%,-3.0%,-5.1%
CN1CCN(NC(=O)c2cn(-c3ccccc3)nc2-c2cccs2)CC1,6.7%,7.1%,-3.2,7.6%,-0.1%,-3.2%
CCC(C)(C)NC(=O)C1CCN(S(=O)(=O)c2c(C)noc2/C=C/c2ccc(C)cc2)CC1,-7.9%,6.5%,/,-13.8%,?,23.1µM*
O=C1c2ccccc2NC(c2ccc(Cl)cc2Cl)N1Cc1ccccc1 (centres undefined),?,5.1%,3.5,-20.4%,?,23.1µM*
Nc1nnc(SCC(=O)Nc2cccc(Cl)c2)s1,4.4%,-5.8%,4.1,9.8%,6.7%,10.6%
COc1ccc(Cl)cc1NC(=O)Cc1ccc(NC(=O)N2CCCCc3ccccc32)cc1,-21.9%,1.9%,/,-6.1%,20.6µM*,18.4µM*
COc1ccccc1NC(=O)N1CCN(c2ccc3nnc(-c4ccc(F)cc4)n3n2)CC1,?,6.5%,-52.4*,-21.4%,?,18.4µM*
Cc1csc(NC(=O)c2c(-c3ccccc3)noc2C)n1,7.2%,/,52.1,1.4%,?,0.0%
COCCNC(=O)C[C@@H]1C[C@H]2c3cc(NC(=O)Nc4ccc(F)cc4)ccc3O[C@H]2[C@H](CO)O1,-3.3%,/,3.4,-17.1%,8.2µM*,?
Cc1cccc(NC2=NC(C)(C)N=C(N)N2)c1,-19.6%,0.0%,41.5,-45.0%,0.164µM*,0.461µM*
COC(=O)c1sc2cccc(F)c2c1S(=O)(=O)N1CCN(c2cccc(C)c2)C(C)C1 (centres undefined),-0.2%,8.4%,/,-27.7%,?,?
C[C@@H]1CN([C@H](C)CO)C(=O)c2c(c3ccccc3n2C)-c2ccccc2CO[C@H]1CN(C)Cc1ccc(Oc2ccccc2)cc1,15.8µM*,/,-19.5,-52.1%,25.9µM*,?
Cc1ccc(S(=O)(=O)N(OCc2ccccc2)C(C)C(=O)O)cc1 (centres undefined),-3.0%,/,27.0,6.6%,7.2%,9.1%
CCc1ccc(OC(=O)CN2C(=O)c3ccccc3C2=O)cc1,12.5%,/,7.3,-4.3%,-0.1%,-5.1%
Cc1ccc(C)c(N2CCN(C(c3ccccc3)c3nnc(-c4ccccc4F)o3)CC2)c1 (centres undefined),-5.2%,0.0%,/,1.4%,23.1µM*,?
CCc1ccc2nc(N(CCN(C)C)C(=O)/C=C/c3cccs3)sc2c1,?,8.7%,-81.0*,-96.5%,?,?
COc1ccc(NC(=O)C(Cc2ccccc2)n2cccc2)c(OC)c1 (centres undefined),-13.7%,7.7%,-6.4,-10.9%,18.4µM*!,23.1µM*!
O=C(COC(=O)c1ccccc1)Nc1cccc(S(=O)(=O)N2CCCCC2)c1,?,-0.5%,1.0,-3.7%,6.0%,6.0%
CC(C)(C)c1ccc(OCCCN2CCCC2)cc1,-6.6%,/,0.0,1.2%,13µM*,?
SMILES,TGFb SMAD3 inh,TDP1 inh,IL1B secr inh,HepG2 viability,DT40 TDP1 no CPT,DT40 TDP1 CPT
COC(=O)C1(C(=O)OC)CC2=C[C@H](CC2=O)Cc2ccccc2[C@@H]1C[N+](=O)[O-],/,6.9%,/,/,/,/
Cc1cc(Cl)nc(-c2ccccc2O)n1,-4.2%,2.7%,?,-7.7%,12.8%,-3.5%
Cc1ccc(CNC(=O)C(=O)NCCC2CCCCN2S(=O)(=O)c2ccccc2)cc1 (centres undefined),-1.0%,0.6%,-4.7,-5.2%,14.6µM*,?
O=C(CCC1N=C2c3ccccc3N=C(SCc3ccccc3F)N2C1=O)NCc1ccc(F)cc1 (centres undefined),?,1.5%,/,-33.1%,25.9µM*,?
COC(=O)c1cccc(-c2cc(Cl)c3c(c2)CC(CNC(=O)c2cccnc2)O3)c1 (centres undefined),/,/,/,/,?,16.6%[9.04 µM]
Cc1c(Br)cccc1NC(=O)C1(C)CCN1Cc1ccccc1OC(F)F (centres undefined),?,/,-1.5,-90.6%,?,25.9µM*
COc1ccc(C)cc1NC(=O)CNc1ccccc1CN(C)C1CCCCC1,-23.2%,1.2%,-3.8,-21.7%,?,18.4µM*
